# Measured values: PubChem BioAssay AID1851 (National Center for Advancing Translational Sciences (NCATS), 2009)
# “And” between values parts separate entries of the source, which are not always exact repeats. Identical values can stand only once. Among all 16,000 compounds or so, about 5,800 (36%) were called active. Another 23% or so got no clear call; they are omitted. The call rests on the fitted dose curve; in most records, active means well fitted curve in the direction sought with a large enough effect; inconclusive means small, poorly fitted or top-dose-only effect, or effect the other way; inactive means no such curve, though single readings can be large or run the other way. Some of the results follow.
# Target: Cytochrome P450 2C19 (Homo sapiens) (UniProt P33261)
# Sequence (P33261 whole entry, looked up): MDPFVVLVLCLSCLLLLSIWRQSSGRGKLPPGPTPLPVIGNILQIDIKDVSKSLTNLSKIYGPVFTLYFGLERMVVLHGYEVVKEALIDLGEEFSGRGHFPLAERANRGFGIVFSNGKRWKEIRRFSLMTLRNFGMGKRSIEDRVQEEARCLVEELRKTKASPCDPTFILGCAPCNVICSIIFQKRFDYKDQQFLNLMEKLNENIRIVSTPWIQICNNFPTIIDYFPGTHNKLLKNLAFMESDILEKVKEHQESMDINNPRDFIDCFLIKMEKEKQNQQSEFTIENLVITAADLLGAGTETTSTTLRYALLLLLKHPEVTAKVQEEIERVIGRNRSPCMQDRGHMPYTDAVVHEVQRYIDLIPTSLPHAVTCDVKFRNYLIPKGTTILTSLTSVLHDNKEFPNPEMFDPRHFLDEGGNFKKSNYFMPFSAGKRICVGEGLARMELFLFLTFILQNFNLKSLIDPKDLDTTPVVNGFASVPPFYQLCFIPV
# Test: Cytochrome panel assay with activity outcomes
# Details: recombinant CYP, pro-luciferin dealkylation, luminescence, p450-cyp2c19; series mostly up to 57.1 µM; activity, negative = inhibition: at the top concentration
# On the % scale 0 is the no-effect control and ±100 the full control effect.
SMILES,"activity, negative = inhibition",AC50
Cc1nc2cnc(N3CCOCC3)nc2n(CCC#N)c1=O,-4.01% (inactive),–
O=C(O)c1ccc(OCc2ccccc2)c(Cl)c1,18.7% [at 11.4 µM] (inactive),–
COc1ccc(-n2c(=O)c(-c3ccccc3)nc3cnc(N4CCNCC4)nc32)cc1,-16.4% (inactive),–
O=C(O)c1cc(N=Nc2ccc([N+](=O)[O-])cc2)ccc1O,-3.05% [at 11.4 µM] (inactive),–
COC(=O)c1ccc(CCc2cc(O)ccc2O)cc1,–,3.16 µM (active)
CCCCCCCCC(=O)N/N=C/c1ccccn1,–,5.01 µM (active)
COC(=O)c1ccccc1NS(=O)(=O)c1ccc2c3c(cccc13)C(=O)N2,–,0.794 µM (active)
CCOC(=O)CCN1C(=O)[C@H]2[C@H]3[C@H](O)[C@H](O)C/C(=N/OC[C@@H](O)COCc4ccco4)[C@H]3CC[C@@H]2C1=O,34% [at 11.4 µM] (inactive),–
O=c1c2ccccc2nnn1CSc1nnc(COc2ccc(Cl)cc2)n1Cc1ccco1,–,14.1 µM (active)
CO[C@H]1COC(=O)C/C=C\[C@@H](C)COC(=O)[C@@H](CCSC)NC(=O)C/C=C\[C@@H]1C,-53.8% [at 11.4 µM] (inactive) and -16.1% [at 11.4 µM] (inactive),–
Cc1cc(=O)[nH]c(-n2[nH]c(C)cc2=O)n1,-9.54% (inactive),–
CC(=O)C1=NOC(CNC(=O)c2c(-c3ccccc3Cl)noc2C)C1 (configuration not stated),–,11.2 µM (active)
CC(=O)Nc1ccc(S(=O)(=O)NC(CC(=O)NCCC2=CCCCC2)C(C)C)cc1 (configuration not stated),–,10 µM (active)
CCN(CC)CC#CCC(C)(c1ccccc1)c1ccccc1,–,0.447 µM (active)
COc1ccc(C[C@@H]2c3cc(OC)c(OC)cc3CC[N@+]2(C)CCC(=O)OCCCCCOC(=O)CC[N@@+]2(C)CCc3cc(OC)c(OC)cc3[C@H]2Cc2ccc(OC)c(OC)c2)cc1OC,-12.9% [at 25.6 µM] (inactive),–
O=S(=O)(c1ccccc1)N1CCC2(CC1)CN(Cc1nccs1)C2,-10.2% (inactive),–
Cc1c(Nc2ncccc2C(=O)O)cccc1C(F)(F)F,-12.7% [at 25.6 µM] (inactive),–
COC(=O)CN(c1ccccn1)S(=O)(=O)c1ccccc1,-7.88% (inactive),–
Cn1c(N)c(N=Nc2ccc(S(N)(=O)=O)cc2)c(=O)n(C)c1=O,76% [at 11.4 µM] (inactive),–
Nc1nc2c(c(=O)[nH]1)N(C=O)[C@H](CNc1ccc(C(=O)N[C@@H](CCC(=O)O)C(=O)O)cc1)CN2,4.69% [at 25.6 µM] (inactive),–
O=[N+]([O-])c1cc(C(F)(F)F)ccc1NCCCCNS(=O)(=O)c1ccc2ccccc2c1,–,1.78 µM (active)
O=C(CCCn1c(=S)[nH]c2cc3c(cc2c1=O)OCO3)N1CCN(c2ccccc2)CC1,–,10 µM (active)
COc1ccc(S(=O)(=O)Nc2ccc(S(=O)(=O)N3CCCCC3)cc2)cc1C,–,2.82 µM (active)

SMILES,"activity, negative = inhibition",AC50
O=C(/C=C/c1ccc(Br)cc1)NC1CCCCCC1,-28.3% (inactive),–
O=C(O)[C@@H](O)Cc1ccccn1,14.4% [at 11.4 µM] (inactive),–
CC(Oc1ccccc1)C(=O)Nc1nc2c(s1)C(=O)CC(C)(C)C2 (configuration not stated),–,7.08 µM (active)
O=c1[nH]c(SCc2ccccc2[N+](=O)[O-])nc2nc[nH]c12,23.8% [at 11.4 µM] (inactive),–
NC1(C(=O)O)CC(C(=O)O)C1 (configuration not stated),-15.2% (inactive),–
CN(C)CCNC(=O)C(C(=O)c1ccc(F)cc1)n1ccccc1=O (configuration not stated),-7.72% (inactive),–
CCC(=O)N[C@@H]1Cc2ccccc2[C@@H](c2ccccc2)C1,–,7.94 µM (active)
CC(C)(C)S(=O)(=O)c1cnc2c(-c3ccc(F)cc3)cnn2c1N,–,11.2 µM (active)
COc1ccc2[nH]cc(CCNc3cc(-c4cccc(C#N)c4)ncn3)c2c1,–,7.94 µM (active)
CCNc1ncc2nc(-c3cccc(C#N)c3)c(=O)n(C)c2n1,3.41% (inactive),–
Cc1ccccc1C(=O)NC(=S)NCC(=O)c1ccccc1,–,4.47 µM (active)
C=CCSc1nc2ccccc2n1C(=O)/C=C/c1cc(OC)c(OC)c(OC)c1,–,2.24 µM (active)
O=C(Nc1ccc(F)cc1)c1ccc(-n2ccnc2)nc1,–,0.0708 µM (active)
O=C1CCCCC(=O)c2ccccc2N1,-6.61% (inactive),–
Cc1cc(C=C(C#N)C#N)c(C)n1-c1ccccc1,–,1 µM (active)
O=C(CS(=O)c1cccc(C(F)(F)F)c1)Nc1ccccc1Cl (configuration not stated),–,2.82 µM (active)
Cc1ccc[n+](CC(=O)c2cc3ccccc3oc2=O)c1,-0.3% (inactive),–
CC(C)CO/N=C1/C[C@@H](O)[C@@H](O)[C@@H]2[C@@H]3C(=O)N([C@@H](C)c4ccccc4)C(=O)[C@H]3CC[C@H]12,-12.9% [at 11.4 µM] (inactive),–
O=C(Nc1ccc2nc(-c3ccc(Br)o3)[nH]c2c1)c1ccco1,–,22.4 µM (active)
CC(=O)N1CCC2(CC1)CCN(c1cccc(-c3ccccc3)c1)CC2,-42% (inactive),–
N[C@H](CCCP(=O)(O)O)C(=O)O,-15% (inactive),–
O=C(c1ccccc1)c1ccc2nc(-c3ccc(NC(=O)c4ccccc4Br)cc3)[nH]c2c1,–,5.62 µM (active)
CN(Cc1ccco1)c1nc(-c2ccc3c(c2)OCO3)nc2ccccc12,–,7.94 µM (active)

SMILES,"activity, negative = inhibition",AC50
CC(=O)[C@H]([C@@H](c1ccccc1)N1CCOCC1)N1CCOCC1,7.37% [at 11.4 µM] (inactive),–
O=C1CN=C(Nc2ccccc2)N1Cc1cccs1,–,14.1 µM (active)
COC(=O)C1CSC(C(=O)OC)N1C(=O)Nc1ccccc1 (configuration not stated),–,10 µM (active)
COc1cc(N)c(Cl)cc1C(=O)NC1CCN(Cc2ccccc2)CC1,2.99% [at 25.6 µM] (inactive),–
O=C(CCN1CCN(CC(=O)Nc2ccccc2Cl)CC1)Nc1ccccc1F,–,2.51 µM (active)
O=C(COc1ccc(Br)cc1)N1CCC(c2ccccc2)C1 (configuration not stated),–,1.12 µM (active)
CC(NC(=O)OCc1ccccc1)C(=O)NCC1CCCO1 (configuration not stated),-22.3% (inactive),–
c1ccc2c(NC3CCNCC3)nc(-c3ccoc3)nc2c1,15.9% (inactive),–
O=C(Nc1cccc2cccnc12)[C@@H]1[C@@H](C(=O)O)[C@H]2CC[C@@H]1O2,29.3% [at 11.4 µM] (inactive),–
Cc1ccccc1CN1C2=NCCN2C(=O)C2=C1CCN(Cc1ccccc1)C2,10.2% [at 11.4 µM] (inactive),–
CC(C)CN1CCC2(CC1)CCN(C(=O)c1cccc(F)c1)CC2,-11.2% (inactive),–
O=C(CN(C(=O)CSc1nc2ccccc2o1)c1cccc(F)c1)NC1CCCCC1,–,1 µM (active)
COc1ccc(CNC(=O)C2CC(c3cccc([N+](=O)[O-])c3)=NO2)cc1 (configuration not stated),–,10 µM (active)
C/C(CCC(=O)OC[C@@H]1O[C@H](C#Cc2ccccc2)C=C[C@@H]1Oc1ccc(C)cc1)=N/OC[C@@H](C)[C@H](OCc1ccccc1)C(C)C,-30.1% [at 11.4 µM] (inactive),–
CCn1ccc(C(=O)NC2=C(C#N)CCC2)n1,-26.6% (inactive),–
Cc1ccc2c(c1)N(CC(=O)NC1CCC(C)CC1)C(=O)CO2 (configuration not stated),–,2.82 µM (active)
CCO[C@H](c1cc(OC)cc([N+](=O)[O-])c1OC)[C@H](C)/C=C\CC(=O)OC,–,0.398 µM (active)
Clc1ccccc1CNCC1CCC(CNCc2ccccc2Cl)CC1 (configuration not stated),–,0.794 µM (active)
CCOC(=O)C1CCCN(C(=O)c2sc3nc(-c4ccc(OC)cc4)cn3c2C)C1 (configuration not stated),–,7.94 µM (active)
CC(=O)Nc1ccc(-c2cc(C(=O)O)c3cc4ccccc4cc3n2)cc1,9.44% [at 11.4 µM] (inactive),–
Cc1cccc(CNc2ccnc(-c3cccc(C#N)c3)n2)c1,–,2.51 µM (active)
